HIV RNase H inh-1: blocks HIV-1 RNase H cleavage of RNA/DNA duplex | P04585 | RT-RNase H RNA/DNA duplex cleavage, fluorescence | inhibition, % at 10 µM | 65,000 tested, 1.9% active | AID 565; in the data active = inhibition above about 50%
RmlC RmlD mix: RmlC/RmlD inhibition, mixture screen | RmlC/RmlD coupled enzyme inhibition, 384-well mixture HTS | inhibition, % at 5.5 µM | 110,000 tested, 0.39% active; in the data active = inhibition above about 30%, passing the limit was not always enough; inconclusive = no clear call, values can overlap the other calls
HIV RNase H inh-2: confirmation of HIV-1 reverse transcriptase RNase H inhibitors; shares compounds with HIV RNase H inh-1; Recombinant RT RNase H, fluorescent RNA/DNA duplex cleavage; inhibition, % at 10 µM; 1,000 tested, 39% active; AID 651; in the data active = inhibition above about 48%; inconclusive = no clear call, values can overlap the other calls
Starred values were filed as active, the others as inactive; ? = inconclusive; . = no result shown. The entries come from a sample that favours hits as a whole.

SMILES	HIV RNase H inh-1	RmlC RmlD mix	HIV RNase H inh-2
COc1ccc(C2(C)NC(=O)N(CC(=O)Nc3ccc4c(c3)OCO4)C2=O)cc1OC (configuration not stated)	.	9	.
CC1CC(C)CN(C(=O)c2ccc3c(=O)n(Cc4ccc5c(c4)OCO5)c(=S)[nH]c3c2)C1 (configuration not stated)	.	-10	.
Cc1ccc(-c2nnn(CC(=O)N(Cc3cccs3)C(C(=O)NC3CCCC3)c3ccco3)n2)o1 (configuration not stated)	-5	-7	.
COc1ccc(C2=CC(=O)CCC2)cc1	.	10	.
O=C(Cc1ccc(S(=O)(=O)N2CCCC2)s1)Nc1nc2c(s1)CCCC2	76*	9	-3
c1ccc2[nH]c(CN3CCOCC3)nc2c1	.	-8	.
Cc1cccc(-c2nsc(SCC(=O)Nc3nccs3)n2)c1	82*	0	74*
CC(C)c1nnc(NC(=O)c2c(O)c3cccc4c3n(c2=O)CCC4)s1	77*	.	73*
Cc1ccc(-n2c(O)c(C=Nc3ccccc3N)c(=O)[nH]c2=O)cc1C	3	-4	.
CCO[C@@H]1OC(C(=O)N2CCOCC2)=C[C@H](C(C)(C)C)[C@H]1CCCO	.	-6	.
O=C(NCc1cccc(Br)c1)C1CC2Cn3c(nc4ccccc43)C2N1c1ccccc1 (configuration not stated)	.	9	.
CSc1nc2sc3c(c2c2nnnn12)CCCC3	51*	4	33
OCCn1nc2c3ccccc3nc-2n(-c2ccccc2)c1=S	89*	-5	14
COc1ccc(-c2[nH]c(-c3ccc(C)cc3)nc2SCC(=O)NCc2ccco2)cc1OC	.	7	.
COc1ccc(C(=O)NCCCc2nc3ccccc3n2Cc2ccccc2C)cc1OC	.	-11	.
Cc1cc(O)ccc1Nc1nc2ccccc2nc1Nc1ccc(O)cc1C	46	?	.
Cc1nn(C)c(Oc2cccc(Cl)c2)c1C(=O)Nc1ccc(F)cc1	.	7	.
Cc1ccc(C)c(NC(=O)CSc2nc3c(c(=O)n2C)SC(C)C3)c1 (configuration not stated)	-19	7	.
Cc1cccc(OCC(=O)Nc2cccc(-c3nnc(-c4ccccc4)o3)c2)c1C	71*	3	66*
COCCNC(=O)c1onc(CSc2cc(C)cc(C)c2)c1C(=O)NCCOC	.	20	.
O=C(O)CCC1OC(=O)C(O)=C1c1ccccc1 (configuration not stated)	.	10	.
O=C1CC(c2ccco2)Cc2nc(Nc3nc(-c4ccccc4)c4ccccc4n3)ncc21 (configuration not stated)	73*	.	66*
CCCCCCCCCCCC(=O)N/N=C/c1ccco1	.	1	.
Cc1ccc(NC(=O)CCNS(=O)(=O)c2cccc3nonc23)cc1	-18	-10	.
COc1ccc(OC)c(NC(=O)c2cc(-c3ccc(C)cc3O)n[nH]2)c1	76*	2	13
SMILES	HIV RNase H inh-1	RmlC RmlD mix	HIV RNase H inh-2
O=C1c2ccccc2C(=O)N1CSc1nnc2c3ccccc3n(CCc3ccccc3)c2n1	.	-7	.
COc1ccc(CCn2c(=N)c(C(=O)N3CCN(C)CC3)cc3c(=O)n4ccccc4nc32)cc1	-5	21	.
OCC[C@@H]1C[C@@H](O)[C@H](O)[C@]2(CCCO2)O1	.	0	.
C=CCOC(=O)C1=C(C)OC(N)=C(C#N)C1c1ccccc1F (configuration not stated)	4	-19	.
CCn1c(O)c(/C=N/n2cnnc2)sc1=S	61*	-86	0
Cc1n[nH]c(C)c1S(=O)(=O)Nc1ccc2c(c1)OCCO2	-1	4	.
CCc1ccccc1NC(=O)CSc1nc2c(c(-c3ccco3)c1C#N)CCCC2	40	16	.
COc1cc(-c2nn3c(C4CCCCC4)nnc3s2)cc(OC)c1OC	75*	9	29
CCCCCn1c(N2CCN(c3cccc(Cl)c3)CC2)nc2c1c(=O)[nH]c(=O)n2C	-10	7	.
CCN1CCc2c(sc(N)c2C#N)C1	15	8	.
CC1(C)C(=O)Nc2ccccc2N1C(=O)COC(=O)c1ccc(Cl)c(S(=O)(=O)NCc2ccccc2)c1	.	-11	.
N#Cc1cc2c(=O)n3ccccc3nc2n(CCN2CCOCC2)c1=O	-14	.	.
CC(=O)Nc1c(NC(C)C)c2ccccc2oc1=O	.	8	.
CC1=C(C#N)C(Nc2ccc(C)cn2)(C(F)(F)F)C(=O)N1 (configuration not stated)	.	-20	.
CSc1nc(NCCOCCO)c2sc3nc(-c4ccco4)c4c(c3c2n1)CCC4	70*	19	42
O=C(CSc1nc2c([nH]c3ccccc32)c(=O)n1-c1ccccc1)N1CCOCC1	4	-10	.
CCC(C(=O)NC1CCCC1)N(C(=O)Cn1nnc(-c2ccc(C)o2)n1)c1cnc2ccccc2c1 (configuration not stated)	66*	7	47
Cc1ccc(-n2nnc(-c3ccnc4ccccc34)n2)cc1	.	-10	.
N[C@@H](C(=O)N[C@@H]1C(=O)N2C(C(=O)O)=C(Cl)CS[C@H]12)c1ccccc1	59*	-9	33
CCC(C)c1ccc(O)c(N)c1 (configuration not stated)	60*	-19	4
COc1ccccc1NC(=O)c1sc2nc(-c3ccco3)ccc2c1N	84*	10	45
CC(C)c1nc2sc3c(SCC(=O)NCc4ccco4)ncnc3c2c2c1CCC2	71*	10	35*
Nc1c(C(=O)Nc2nc3ccccc3s2)sc2nc(-c3cccs3)ccc12	.	21	.
COc1ccc(OCCOC(=O)c2ccc(-n3cnnn3)cc2)cc1	.	-7	.
CC1=C(SCCC#N)S/C(=C2\SC(C)=C(SCCC#N)S2)S1	72*	5	65*
SMILES	HIV RNase H inh-1	RmlC RmlD mix	HIV RNase H inh-2
CC1(C)CC(=O)C2=C(C1)N(Cc1ccccc1)C(=O)C2(NC(=O)C(C)(C)C)C(F)(F)F (configuration not stated)	.	6	.
CCOC(=O)c1sc(NC(=O)Nc2ccc(Cl)cc2)nc1C	.	-14	.
CCOc1cc(C2CC(=O)NC(SCC)=C2C#N)ccc1O (configuration not stated)	-13	10	.
Cc1cc2nc(-c3ccc(SCC(=O)N4CCc5ccccc54)nc3)[nH]c2cc1C	.	-42	.
Cc1c(O)ccc2c3c(c(=O)oc12)CCCC3	-26	70	.
CCC(C)NS(=O)(=O)c1ccc(S(=O)(=O)N(CC(=O)Nc2ccccc2)CC2CCCO2)cc1 (configuration not stated)	.	9	.
Cc1ccccc1N1C(=O)c2sc3nc4c(c(=O)n3c2C1=O)CCC4	88*	-3	80*
COc1ccccc1-c1cc(C(=O)N2CCN(c3ccccc3OC)CC2)no1	78*	7	47
COCCSc1ccccc1C(=O)Nc1cc(C)on1	80*	-3	63*
COc1ccc(CNC(=O)C2(CC3CC(c4ccccc4)=NO3)CCNCC2)cc1 (configuration not stated)	.	-2	.
CC(=O)c1cccc(NC(=O)CSc2nnc(-c3ccc(S(=O)(=O)N4CCCC4)cc3)o2)c1	21	7	.
CC(=O)NC1=NN(C(C)=O)C(C)(CS(=O)(=O)c2ccc3ccccc3c2)S1 (configuration not stated)	.	-8	.
O=C(Nc1ccccc1C(F)(F)F)c1cc(S(=O)(=O)N2CCOCC2)ccc1F	-5	9	.
CC(=O)Cc1nsc(NC(=O)c2ccc(-c3cccc(C(F)(F)F)c3)o2)n1	1	62	.
O=C1C2C3C=CC(C3)C2C(=O)N1CNc1ccc(O)cc1 (configuration not stated)	80*	?	16
Cc1ccc(NC(=O)Cn2c(=O)oc3cc(S(=O)(=O)N4CCC(C)CC4)ccc32)cc1C	.	9	.
CC(C)Oc1ccc(-c2nn(-c3ccccc3)cc2/C=c2\sc3ncnn3c2=O)cc1	70*	.	?
O=C1NCCCC2c3cc(O)c4ccccc4c3OC12N1CCCCC1 (configuration not stated)	52*	8	15
O=c1ccc(NS(=O)(=O)c2ccccc2)cn1Cc1ccc(Cl)c(Cl)c1	.	-3	.
O=C(NCc1cccc(Br)c1)c1cc(-c2ccccc2)nn1CC1CC(c2cccc([N+](=O)[O-])c2)=NO1 (configuration not stated)	.	-15	.
N#Cc1c(SCC(=O)Nc2nccs2)nc2c(c1-c1ccco1)CCCC2	82*	-14	61*
